# Screening data: PubChem BioAssay, National Center for Advancing Translational Sciences (NCATS)
# IL-1B inflam inh: qHTS for Inhibitors of Inflammasome Signaling: IL-1-beta AlphaLISA Primary Screen. THP-1 LPS/ATP IL-1B secretion, AlphaLISA, 16 h; stronger effect = lower value. activity change, % at 57.5 µM. 360,000 compounds, 4.7% hits. AID 743279, 2014; in the data active = activity change below about -50%; inconclusive = mostly about -30% to -49%
#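 Secreted IL-1B measured by AlphaLISA bead assay after 16 h compound exposure of THP-1 cells; compounds (final up to 57.5 uM) added 1 h before LPS (250 ng/mL) and ATP (1.25 mM) stimulation; lower signal means less secretion.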
# Giardia killer: Small Molecules that selectively kill Giardia lamblia: qHTS. Giardia lamblia trophozoite viability. activity change, % at 7.66 µM, hits read low. 340,000 compounds, 0.15% hits; in the data active = activity change below about -80%; inconclusive = between about -30% and that limit;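 also: parasites exposed to compound for two days anaerobically before the ATP read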
#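 Media and compound were dispensed first, then trophozoites at 100 cells/well; plates sat 48 hrs at 37 deg C without oxygen before ATP luminescence reagent was added and read after 15-30 min at room temperature.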
# DT40 TDP1 no CPT: qHTS for Inhibitors of human tyrosyl-DNA phosphodiesterase 1 (TDP1): qHTS in cells in absence of CPT | 420,000 compounds, 15% hits | DT40 Tdp1-/- hTDP1 cells, no CPT, ATP luminescence, 48 h | Potency, µM (titrated, usually from 46.2 µM), for the others: at the highest dose activity change, negative = growth inhibition, most hits filed as inhibitors; also: potency is read from the fitted curve at half-maximal effect; nearly all actives have a fitted effect of over 55% in size
#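 Camptothecin absent (DMSO only). Human TDP1-complemented DT40 knockout cells, 400 cells/well, 37 °C for minimum 48 hr; ATP measured via CellTiter-Glo, 30 min dark incubation, luminescence.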
# ELG1 repair inh: qHTS screen for small molecules that inhibit ELG1-dependent DNA repair in human embryonic kidney (HEK293T) cells expressing luciferase-tagged ELG1; HEK293T ELG1-luciferase reporter, luminescence, 16 h; DNA damage induced by 5-fluorouridine; Potency, µM (top dose mostly 46.1 µM), without a hit: at the top dose activity change, negative = inhibition, usual class: inhibitors; 330,000 compounds, 2.3% hits; AID 504467, 2011; also: potency is read from the fitted curve at half-maximal effect; nearly all actives have a fitted effect of over 55% in size
#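 Reporter activity after DNA damage by 5-fluorouridine is monitored. Compound-treated cells incubate 16 hr at 37 °C, then ONE-Glo is added for 30 min before luminescence reading.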
# TDP1 block: qHTS Assay for Inhibitors of Tyrosyl-DNA Phosphodiesterase (TDP1). Tyrosyl-DNA phosphodiesterase 1 (Homo sapiens), Q9NUW8. recombinant TDP1, AlphaScreen DNA substrate cleavage. Potency, µM (top dose mostly 130 µM), inactives show at the top dose activity change, negative = inhibition, usual class: inhibitors. 350,000 compounds, 0.28% hits. AID 485290, 2010; also: potency is read from the fitted curve at half-maximal effect; nearly all actives have a fitted effect of over 40% in size
# Target sequence (Q9NUW8 whole entry, looked up): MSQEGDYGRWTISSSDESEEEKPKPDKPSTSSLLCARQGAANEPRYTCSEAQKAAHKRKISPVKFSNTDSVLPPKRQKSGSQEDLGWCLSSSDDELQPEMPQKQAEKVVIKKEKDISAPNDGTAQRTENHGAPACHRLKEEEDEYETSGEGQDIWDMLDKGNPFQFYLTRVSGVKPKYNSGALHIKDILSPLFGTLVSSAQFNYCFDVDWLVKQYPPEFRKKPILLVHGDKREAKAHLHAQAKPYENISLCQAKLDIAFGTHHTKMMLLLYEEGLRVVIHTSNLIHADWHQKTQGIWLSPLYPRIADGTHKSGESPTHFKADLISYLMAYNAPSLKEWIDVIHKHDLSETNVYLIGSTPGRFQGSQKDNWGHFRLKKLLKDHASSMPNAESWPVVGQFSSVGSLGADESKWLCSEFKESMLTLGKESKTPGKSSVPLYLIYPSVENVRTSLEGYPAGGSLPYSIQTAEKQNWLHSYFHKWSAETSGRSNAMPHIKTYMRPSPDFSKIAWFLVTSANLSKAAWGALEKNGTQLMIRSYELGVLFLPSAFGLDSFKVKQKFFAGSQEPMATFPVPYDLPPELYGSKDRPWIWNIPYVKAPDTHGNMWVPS
#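 AlphaScreen read-out: signal falls as enzyme removes the 3' tyrosine-FITC from a 5'-biotinylated DNA oligo (15 nM, 5 min, RT). Enzyme was E. coli-made recombinant Tdp1 at 1 nM, exposed to compound for 15 min beforehand; beads 10 ug/ml, 10 min.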
# TDP1 cell CPT: qHTS for Inhibitors of human tyrosyl-DNA phosphodiesterase 1 (TDP1): qHTS in cells in presence of CPT | chicken DT40 Tdp1-/-;hTDP1 cells + 20 nM CPT, ATP luminescence, 48 h | Potency, µM (series often up to 46.2 µM), for inactives: top-dose activity change, negative = growth inhibition, most hits filed as inhibitors | 420,000 compounds, 12% hits; also: potency is read from the fitted curve at half-maximal effect; nearly all actives have a fitted effect of over 55% in size
#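 Chicken DT40 Tdp1-/- cells complemented with human TDP1, 400 cells/well, exposed to compounds plus 20 nM camptothecin for at least 48 h at 37 C; viability read as ATP content by CellTiter-Glo luminescence.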
# * marks the source's active call; other numbers are inactive results; ? = inconclusive; . = no result shown; [ ] = remark or other dose. Rows were chosen to be rich in hits. Some 19% of all compounds tested hit in one or more screens of this group. Unless noted, calls follow the shape of the dose curve; as a rule, active = well fitted curve in the direction sought with a large enough effect; inconclusive = small, poorly fitted or top-dose-only effect, or another doubt; inactive = no such curve, though single readings can be large; an effect the other way counts as inactive or inconclusive. % is scaled to controls: 0 for no effect and ±100 for the full control effect.
SMILES,IL-1B inflam inh,Giardia killer,DT40 TDP1 no CPT,ELG1 repair inh,TDP1 block,TDP1 cell CPT
COc1ccc(-n2nc(C(=O)NCC(=O)Nc3ccccn3)c3ccccc3c2=O)cc1,29,-2,-26%,-10%,4%,-29%
CCOC(=O)C1=C(CSc2nc(-c3ccncc3)ccc2C#N)OC(N)=C(C#N)C1c1ccc(OC)cc1 (stereo unspecified),-29,-7,16µM*,12%,7%,?
CC(=O)c1c(C)[nH]c(C(=O)Nc2cccc(C(F)(F)F)c2)c1C,-73*,21,21µM*,?,.,?
O=C(CN1C(=O)S/C(=C\C=C\c2ccccc2)C1=O)Nc1ccccc1C(=O)O,0,-18,-18%,3%,5%,-12%
O=C1CCCc2ccccc2N1Cc1ccccc1,24,11,12µM*,3%,-2%,13µM*
COc1ccc(/C=C2\SC(=O)N(CC(=O)NNC(=O)c3ccccc3O)C2=O)cc1,13,-16,-24%,18%,0%,9%
C=CCOC(=O)N[C@H](c1cccc(C(F)(F)F)c1)C(C(C)=O)C(C)=O,.,.,.,.,-6%,.
O=C(NCc1ccc(Cl)cc1)c1cnc(N2CCOCC2)c2ccccc12,.,.,?,.,-5%,?
Cc1ccc(CNc2ncnc3ccc(-c4c(C)noc4C)cc23)o1,.,.,.,.,20%,.
O=C(CCSc1nc(-c2ccco2)cc(C(F)(F)F)n1)N1CCCc2ccccc21,29,0,16µM*,-12%,5%,?
Cc1ccc(-c2nc3cc(C)c(Br)c(C)n3c2Cc2ccccc2)cc1,24,.,7.3µM*,.,.,2.3µM*
Cc1[nH]c2ccc(F)cc2c1CCN(Cc1cccnc1)C(=S)Nc1ccc(F)cc1,-3,-7,-27%,?,5%,-17%
N#Cc1ccc(Oc2ccc(C#N)c(C#N)c2)cc1C#N,0,-5,-13%,.,.,6%
O=C1CN(C(=O)c2c(F)cccc2F)C(c2ccc(F)cc2)c2cc(F)ccc2N1 (stereo unspecified),-7,-12,-13%,?,.,-29%
COc1ccccc1N1CCN(C(CNC(=O)C2CCCCC2)c2cccnc2)CC1 (stereo unspecified),6,15,10µM*,-14%,1%,8.2µM*
CCN(CC)S(=O)(=O)c1cccc(C(=O)NNC(=O)c2ccc3[nH]c(=O)c(=O)[nH]c3c2)c1,14,8,-4%,6%,4%,-4%
N#C/C(=C\c1cccc([N+](=O)[O-])c1)C(=O)Nc1cccnc1,38,-6,-12%,3%,5%,-2%
CC(=O)c1cccc(-c2cnc3c(NC=O)cc(-c4ccccc4)cn23)c1,103,.,21µM*,.,.,?
Cc1ccc(C(C)(C)C)cc1S(=O)(=O)Nc1cccc(S(=O)(=O)NC2=NCCC2)c1,111,9,?,5%,8%,-3%
CCOc1ccc(-n2c(=O)c3c(C)c(C)sc3n(Cc3ccccc3C)c2=O)cc1,.,.,4%,.,5%,-7%
CN(Cc1ccccc1)C(=O)CSc1n[nH]c(N)n1,-4,9,3%,-22%,.,6%
O=C(Oc1ccc(-c2cnc3ccccc3n2)cc1)c1ccc(Cl)c([N+](=O)[O-])c1,9,0,?,?,3%,-22%
COc1ccc(/C=C/c2nc(C#N)c(NC3CCCCC3)o2)cc1OC,.,.,21µM*,.,7%,21µM*
CCCN(CC(=O)Nc1ccccc1C)C(=O)CSc1ccccc1C,-13,-9,-9%,-2%,0%,-3%
O=C(CCC1CCCN(C(=O)COc2ccccc2)C1)N1CCN(c2ccccn2)CC1 (stereo unspecified),-15,1,-23%,21µM*,-3%,?
